Consider 16 compounds from PubChem BioAssay (NCI).

Molecules are shown by their SMILES. About 83,000 compounds went through this panel and 20% of them were active in at least one assay; those are over-represented in the sample as a whole.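 96-well plates, one dose, 48 hours. Percent growth reported; active if below 10.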 A number with no mark means an inactive call. The source made the active and inactive calls.

Holding throughout (test): NCI-60 one-dose screen, 48 h (100 = growth as untreated, 0 = no growth, -100 = all killed)
Holding throughout (settings): 10 µM unless noted

For assay [1], the system named is T-47D breast.
Assay [2] has as its system BT-549 breast.
For assay [3], the system named is MDA-MB-435 melanoma.
The test system of assay [4] is SW-620 colon.
Assay [5] relates to MCF7 breast.
Assay [6] has as its system HCT-116 colon.
The test system of assay [7] is HCC-2998 colon.
The subject of assay [8] is KM12 colon.

Turning to `COc1cc2c(=O)n(CC3CCCCC3)c3c4cc[nH]c4ncc3c2cc1OC`, the growth in assay [1] was 44.9%; in assay [2], 25.9%; in assay [3], 55.3%; in assay [4], 30.3%; in assay [5], 19.8%; in assay [6], 28.9%. The growth was 62.3% in assay [7] and 19% in assay [8].

For the compound `N#CC1=C(N)Oc2c(ccc3ccccc23)C1c1cccs1` (stereo not drawn), the growth is 64.3% in assay [1]; 25% in assay [2]; -31% (active) in assay [3]; 23.8% in assay [4]; 7.97% (active) in assay [5]; 8.25% (active) in assay [6]. Further, the growth is 16.7% in assay [7] and 4.37% (active) in assay [8].

With `Nc1nc2ccc(-c3nc4ccc5[nH]ncc5c4c4c3CCC4)cc2s1`, the growth in assay [1] was 31.2%; in assay [2], 47.1%; in assay [3] it was -35.5% (active); in assay [4], 6.95% (active); in assay [5] it was 13%; in assay [6] it was 15.9%. Moreover, the growth in assay [7] was 50.9%; in assay [8] it was 25.1%.

Consider `c1ccc(-c2nc(N3CCOCC3)c3c4c(sc3n2)CCCCC4)nc1`, for which the growth in assay [1] was 8.3% (active); in assay [2], 62.8%; in assay [3], 71%; in assay [4] it was 88.6%; in assay [5], 23.7%; in assay [6], 74.3%. The growth in assay [7] was 83%; in assay [8], 64.7%.

For the compound `CC1=N/C(=C\c2cccc(Br)c2)C(=O)O1`, the growth was 97.3% in assay [1]; 109% in assay [2]; 107% in assay [3]; 104% in assay [4]; 102% in assay [5]; 103% in assay [6]. The results for the growth in assay [7] and in assay [8] were 111% and 106%, respectively.

As for `COCCOC(=O)C1=C(C)NC(=S)NC1c1ccc2c(c1)OCO2` (stereo not drawn), the growth in assay [1] is 94.8%; in assay [2], 109%; in assay [3], 104%; in assay [4], 106%; in assay [5], 89.6%; in assay [6], 103%. For the same compound, the values for the growth in assay [7] and in assay [8] were 109% and 100%, respectively.

For `O=C1C(=O)N(CCCCn2cc(CO)nn2)c2ccccc21`, the growth in assay [1] is 98.7%; in assay [2], 115%; in assay [3], 98.9%; in assay [4] it was 99.7%; in assay [5] it was 100%; in assay [6] it was 95.5%. Further, the figures for the growth in assay [7] and in assay [8] were 107% and 101%, respectively.

In the case of `COCCOc1ccc(-c2nc3ccc(-c4nc5ccc(N6CCN(C)CC6)cc5[nH]4)cc3[nH]2)cc1`, the growth was 2.28% (active) in assay [1]; -30.5% (active) in assay [2]; -43.6% (active) in assay [3]; 4.55% (active) in assay [4]; 17.7% in assay [5]; -57.6% (active) in assay [6]. The growth was -52.7% (active) in assay [7] and 46.2% in assay [8].

Consider `O=c1ccc2cc3ccccc3cc2[nH]1`, for which the growth is 96.9% in assay [1]; 108% in assay [2]; 92.3% in assay [3]; 97.4% in assay [4]; 96.6% in assay [5]; 99.2% in assay [6]. Moreover, the growth in assay [7] is 83.3%; in assay [8], 101%.

Take `CN1C2CCC1/C(=C\c1ccc(Cl)cc1)C1=C2[C@@H](c2ccc(Cl)cc2)C(C#N)=C(N)O1` (stereo partly drawn): the growth in assay [1] is 81.7%; in assay [2], 97.5%; in assay [3], 91.5%; in assay [4] it was 94.3%; in assay [5] it was 66%; in assay [6], 63.7%. Further, the values for the growth in assay [7] and in assay [8] were 104% and 95%, respectively.

Regarding `C/C(=C(/c1ccc(O)cc1)c1ccc(OCCN(C)C)cc1)c1ccccc1`, the growth is 42.6% in assay [1]; 92.4% in assay [2]; 77.2% in assay [3]; 101% in assay [4]; 32.6% in assay [5]; 68.4% in assay [6]. In addition, the figures for the growth in assay [7] and in assay [8] were 97.8% and 81.1%, respectively.

Consider `O=c1c2cccc3c(Nc4ccccn4)ccc(c32)c2nc3ccccc3n12`, for which the growth in assay [1] was 46.6%; in assay [2], 87.4%; in assay [3] it was 99.4%; in assay [4] it was 77.1%; in assay [5], 28.7%; in assay [6], 65%. Moreover, the figures for the growth in assay [7] and in assay [8] were 68.5% and 74.8%, respectively.

In the case of `Cn1c(=O)c2c(ncn2CC[N+](C)(C)C)n(C)c1=O`, the growth is 88.8% in assay [1]; 115% in assay [2]; 104% in assay [3]; 106% in assay [4]; 99.9% in assay [5]; 100% in assay [6]. Also, the growth in assay [7] is 102%; in assay [8], 105%.

As to `COc1ccc(-c2cc(=O)[nH]c3c(OC)c4ccccc4c(OC)c23)cc1`, the growth in assay [1] was 31.6%; in assay [2] it was 26%; in assay [3], -28.9% (active); in assay [4], 19.6%; in assay [5], 13.4%; in assay [6], 12.1%. The growth in assay [7] is 0.772% (active); in assay [8], 2.11% (active).

Turning to `O=C(CNC1C2CC3CC(C2)CC1C3)Sc1nnc2sc3ccccc3n12` (stereo not drawn), the growth is 87.2% in assay [1]; 98% in assay [2]; 101% in assay [3]; 94.8% in assay [4]; 88.7% in assay [5]; 93.6% in assay [6]. Further, the figures for the growth in assay [7] and in assay [8] were 113% and 101%, respectively.

`COc1c(Cl)cc(Cl)cc1Cl`: the growth in assay [1] is 104%; in assay [2] it was 120%; in assay [3] it was 115%; in assay [4] it was 91.8%; in assay [5] it was 111%; in assay [6], 109%. In addition, the values for the growth in assay [7] and in assay [8] were 118% and 109%, respectively.
